IEC-6 tox: IEC-6 cytotoxicity, counter-screen for KLF5 inhibitors. luminescence viability. inhibition, % at 5 µM. actives 0.78% (n = 290,000). AID 1825; in the data active means inhibition above about 22%;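 further: 0% = plate median of test compound wells and 100% = cytotoxic reference compound wells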
Ba/F3 V617F tox: loss of viability in JAK2V617F-driven Ba/F3 cells | Ba/F3 EpoR-JAK2V617F viability, ATP luminescence | inhibition, % at 5.6 µM | actives 1.1% (n = 220,000);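 active means inhibition above the campaign mean plus 3 SD over all tested compounds, cut at about 24% in these data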;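 further: cytokine-independent growth of Ba/F3 cells driven by EpoR plus mutant JAK2; 0% = DMSO-treated cells and 100% = JAK inhibitor I control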
aSyn 5UTR inh: MLPCN primary screen, SNCA 5' untranslated region; alpha-synuclein 5'UTR reporter, inhibitor activity; inhibition, % (tested at 7.5 µM); AID 1813; actives 0.82% (n = 300,000); in the data active means inhibition above about 60%;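 further: H4 neuroglioblastoma cells stably carrying SNCA 5'UTR luciferase fusion; 0% = DMSO wells and 100% = positive control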
BaF3 parental: parental Ba/F3 viability inhibition as JAK2V617F counter-screen. CellTiter-Glo ATP luminescence. inhibition, % at 5.6 µM. actives 1.1% (n = 220,000);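 active means inhibition above a per-campaign cutoff, the mean inhibition of all tested compounds plus 3 SD, cut at about 27% in these data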;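 further: 0% = DMSO wells and 100% = JAK Inhibitor I control wells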
KLF5 inh: suppresses KLF5 promoter-driven expression; AID 1700; inhibition, % at 5 µM; actives 0.23% (n = 290,000); DLD-1 KLF5 promoter-luciferase reporter, luminescence;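 active means inhibition above a per-plate limit of that plate's mean compound inhibition plus 3 SD, cut at about 60% in these data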;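 further: 0% = DMSO wells and 100% = LY294002 at 200 µM; higher means less KLF5 promoter-driven luciferase light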
APP 5UTR inh: APP translation inhibition; SH-SY5Y APP 5'UTR-luciferase reporter, luminescence; inhibition, % at 2 µM; AID 1285; actives 0.82% (n = 190,000);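 active means inhibition above a set limit, derived from the sample mean plus 3 SD, cut at about 45% in these data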
Starred values were filed as active, the others as inactive; . = not tested or not shown. Sampled rows, rich in hits. Any-hit rate of the full collection: about 2.2%.

SMILES | IEC-6 tox | Ba/F3 V617F tox | aSyn 5UTR inh | BaF3 parental | KLF5 inh | APP 5UTR inh
c1ccc(-c2noc(-c3ccccc3-c3ccccc3)n2)cc1 | 4 | -3 | -7 | 2 | -10 | 14
Cc1ccccc1N/N=C/c1sc(=O)n(Cc2cccc(C(=O)O)c2)c1Cl | -2 | -3 | 2 | -2 | 19 | .
CCOC(=O)c1c(C)nc2ccc(C)cn12 | -2 | -2 | 23 | 5 | -68 | -4
CCNC(=O)Nc1ccc(OC)cc1OC | -2 | 0 | 16 | 1 | -21 | 50*
CCN(CC)c1ccc(N=Cc2c(C)[nH]c3ccccc23)cc1 | 1 | 2 | 63* | 8 | -33 | 0
Cc1ccc(NC(=S)N(Cc2cccc(Br)c2)CC2CCC(C(=O)O)CC2)cc1 (configuration not stated) | -6 | -3 | -32 | 6 | -18 | -16
Cc1ccc(OCc2nc(C#N)c(NCc3ccc4c(c3)OCO4)o2)cc1 | 5 | -2 | 0 | 0 | -30 | 67*
Cc1ccc(Nc2c(-c3ccccn3)nc3cc(C)ccn23)cc1 | 11 | 1 | 35 | 0 | 7 | 60*
C=CCn1c(SCC(=O)N2CC(=O)Nc3ccccc32)nc2scc(-c3cccs3)c2c1=O | 1 | 5 | -3 | 9 | -8 | -4
COc1ccc(N2C(=O)CC(Sc3nnc(-c4ccccc4)o3)C2=O)cc1 (configuration not stated) | -3 | 0 | -3 | 6 | -19 | 46*
O=[N+]([O-])c1ccc(N/N=C/c2c[nH]c3ccccc23)cc1 | 11 | 52* | -139 | 32* | -11 | 8
COc1ccc(/C=C/C(=O)Nc2ccccc2C(=O)O)cc1 | 3 | -1 | 83* | 8 | -41 | -152
CCOc1ccccc1NS(=O)(=O)c1cc2c3c(c1)CC(=O)N3CCC2 | 8 | . | 10 | . | -28 | .
O=C(Cn1ccc([N+](=O)[O-])n1)N1CCCCC1 | 4 | -2 | 26 | 43* | -2 | 0
CCC(=O)N1CCN(c2ccc(NC(=O)c3ccco3)cc2Cl)CC1 | 2 | . | -43 | . | -59 | .
OCCC#Cc1ccc(CN2CCN(CCc3ccccc3)C(CCO)C2)cc1 (configuration not stated) | -1 | . | 6 | . | -16 | .
COc1ccc(C(=O)N/N=C/c2ccc(OC)c(COc3ccc(F)cc3)c2)cc1 | 5 | . | 8 | . | -4 | .
O=C(NNc1nc(-c2ccccc2)cs1)c1cccs1 | -1 | -2 | -3 | -3 | 3 | .
Cc1ccc(C)c(NS(=O)(=O)c2ccc3[nH]c(=O)oc3c2)c1 | 0 | -2 | 8 | 5 | -43 | -9
CCCCOc1ccc(N2C(N)=NC(N)=NC23CCCCC3)cc1 | 6 | . | -7 | . | -25 | .
Cc1cnc(NC(=O)c2cc3c(s2)CCCC3)s1 | 6 | -1 | 65* | 2 | 13 | -173
CC1(C)OC(=CC=Nc2ccc(Cl)cc2)OC1(C)C | 8 | 3 | 103* | 0 | 8 | .
Cc1nn(C)c(C)c1CNC(=O)c1nn2c(c1Cl)NC(c1cccs1)CC2C(F)(F)F (configuration not stated) | 4 | 15 | -11 | 32* | 14 | 3
COc1ccc(-c2csc(Nc3ncccc3C)n2)cc1OC | 3 | 2 | -172 | 4 | -103 | -31
Cc1cc(C)c2c(c1)/C(=N/NS(=O)(=O)c1ccc(Br)cc1)CCC2 | 3 | -5 | 0 | 1 | -3 | 81*
SMILES | IEC-6 tox | Ba/F3 V617F tox | aSyn 5UTR inh | BaF3 parental | KLF5 inh | APP 5UTR inh
O=C(CC1(O)C(=O)N(Cc2cccc3ccccc23)c2ccccc21)c1cccnc1 (configuration not stated) | 12 | 68* | 1 | 54* | -29 | 56*
COc1ccc(/C=C2\SC(=S)N(CCC(=O)Nc3ccc(C(=O)O)cc3)C2=O)cc1 | -7 | . | -5 | . | -16 | .
CCOC(=O)C(CC)/C(C)=N\NC(=O)c1ccccc1O (configuration not stated) | -4 | 10 | 93* | 9 | 16 | 52*
O=C(O)c1ccc(N/N=C/c2cn(Cc3ccc(F)cc3)c3ccccc23)cc1 | 9 | -1 | -69 | -1 | -33 | .
COC(=O)c1[nH]c2ccc(F)cc2c1NS(=O)(=O)c1ccc(OC)cc1 | 52* | 81* | 100* | 61* | 53 | 89*
Clc1ccc(-c2c[n+]3c(n2-c2ccccc2)SCC3)cc1 | 5 | 67* | -3 | 88* | -10 | -18

Bioassay records: PubChem, several laboratories
